Values joined by “and” are separate entries in the source; they are usually repeats but may differ in a detail not shown here. Equal entries are not always repeated. Results filed as inconclusive are left out. A call without a number means that no potency is given here. Active and inactive are the calls of the source. Calls follow the shape of the dose curve; as a rule, active = well fitted cell-killing curve with a large enough effect in the repeat runs; inconclusive = weak or mixed curves, or effect the other way; inactive = no such curve, though single readings can be large or run the other way.
Potency is read from the fitted curve at half-maximal effect.

A short description of this assay: qHTS assay for identifying genotoxic compounds that show differential cytotoxicity against isogenic chicken DT40 cell lines with known DNA damage response pathways - Rev3 mutant cell line (AID 743014). Also: nearly all actives have a fitted effect of over 55% in size. The conditions noted are these: chicken DT40 Rev3-/- viability, CellTiter-Glo, 40 h; series mostly up to 68.4 µM. The text has this: National Center for Advancing Translational Sciences [NCATS]
NIH Chemical Genomics Center [NCGC]
U.S. Environmental Protection Agency [EPA]
National Institutes of Environmental Health Sciences [NIEHS]
National Toxicology Program [NTP]
U.S. Food and Drug Administration [FDA]
DNA repair pathways play a critical role in cellular homeostasis by repairing DNA damage induced by endogenous processes and xenobiotics. Isogenic chicken DT40 cell lines deficient in different DNA repair pathways can be used to identify genotoxic compounds and aid in characterizing the nature of the DNA damage induced. Two DNA repair-deficient cell lines with disrupted genes, Rad54/Ku70 or Rev3, were used to screen the Tox21 10K compound library. Possible genotoxicity was based on the presence of a significant increase in cytotoxicity in one or more of the DNA repair-deficient cell lines compared to that observed in the parental DNA repair-proficient cell line. CellTiter Glo viability assay (Promega, Madison, WI) was used to measure cell viability in these cells after compound treatment. This assay includes the data from the Rev3 mutant cell line.
Tox21 Assay Protocol Summary:
300 DT40 mutant cells in 5 uL/well were dispensed into white, solid-bottom 1536-well plates using a Multidrop Combi (ThermoFisher Scientific, Waltham, MA) dispenser. After the assay plates were incubated at 37 C/5% CO2 for approximately 0.5 hour, 23 nL of compounds dissolved in DMSO, positive controls or DMSO only was transferred into the assay plate by a pintool work station (Kalypsys, San Diego, CA). The assay plates were incubated at 37 C/5% CO2 for 40 hours. After 5 uL per well of CellTiter-Glo reagent was added into each well of the assay plates, the plates were incubated for 30 min at room temperature and the luminescence intensity of the plates was measured using a ViewLux (PerkinElmer, Shelton, CT) plate reader.
Turning to `c1cc[c]([Hg][c]2ccccc2)cc1`, the Potency was 0.243 µM (active). The same measure for `COc1ccc(C(=O)N2CCCC2=O)cc1`: “inactive”.

Turning to `COc1cc(C[C@@H](C)N)c(OC)cc1C`, the Potency result was “inactive”. The same measure for `ClC(Cl)C(Cl)Cl`: “inactive”; for `O=C(O)c1cccc(Cl)c1`: “inactive”; for `COC(=O)c1ccccc1S(=O)(=O)NC(=O)N(C)c1nc(C)nc(OC)n1`: “inactive”. With `Nc1n[nH]c(N)n1`, the Potency result was “inactive”.

For the compound `O=C(Oc1ccc(Br)cc1)N1CCN2CCC1CC2`, the Potency is 54.5 µM (active). As for `C=CCC1=C(C)[C@@H](OC(=O)[C@@H]2[C@@H](C=C(C)C)C2(C)C)CC1=O`, the Potency is 24.3 µM (active). For the compound `Cc1ncsc1CCCl`, the Potency result was “inactive”. As for `CCN(CC)CCOC(=O)C(C)(c1ccccc1)c1ccccc1`, the Potency is 11.9 µM (active). In the case of `COc1ncc(F)c2nc(S(=O)(=O)Nc3c(F)cccc3F)nn12`, the Potency result was “inactive”. On to `O=S(=O)(O)C(F)(F)C(F)(F)C(F)(F)C(F)(F)C(F)(F)C(F)(F)F`, for which the Potency result is “inactive”. With `CC1(C)C(=O)NC(=O)NC1=O`, the Potency result was “inactive”.

Regarding `CC1(C(=O)Nc2ccc(O)c(Cl)c2Cl)CCCCC1`, the Potency was 61.1 µM (active). Regarding `CN/C(=N\[N+](=O)[O-])NCC1CCOC1` (stereo not given), the Potency result is “inactive”. With `CCC(=O)c1ccccc1`, the Potency result was “inactive”. To `O=C1c2ccccc2C(=O)c2ccccc21` belongs “inactive”; to `ClC(Cl)(Cl)C(Cl)(Cl)Cl`, “inactive”; to `CCOP(=S)(OCC)SCSP(=S)(OCC)OCC`, 61.1 µM (active).

Turning to `COC(=O)c1ccccc1S(=O)(=O)NC(=O)Nc1nc(C)cc(C)n1`, the Potency result is “inactive”. The same measure for `Nc1cc2c3c(c1)C(c1ccccc1)=N[C@@H](NC(=O)c1cccnc1)C(=O)N3CC2`: “inactive”; for `CCC(Cl)[N+](=O)[O-]` (stereo not given): “inactive”; for `O=C(NCO)NCO`: “inactive”.

As to `O=C(Nc1ccccc1)N(Cc1ccc(Cl)cc1)C1CCCC1`, the Potency is 0.611 µM (active).

Consider `CCOC(=O)CP(=O)(OCC)OCC`, for which the Potency entry is “inactive”.

For the compound `O=CNC(N1CCN(C(NC=O)C(Cl)(Cl)Cl)CC1)C(Cl)(Cl)Cl` (stereo not given), the Potency was 61.1 µM (active). Consider `C[C@H]1CCC[C@H](O)CCCCCc2cc(O)cc(O)c2C(=O)O1`, for which the Potency was 26.6 µM (active) and 27.5 µM (active). To `CC(N)=S` belongs “inactive”. For the compound `O=[N+]([O-])c1cccc2c([N+](=O)[O-])cccc12`, the Potency entry is “inactive”. Take `C#C[C@]1(O)C=C[C@H]2[C@@H]3CCC4=CC(=O)CC[C@@H]4[C@H]3CC[C@@]21CC`: the Potency is 26.6 µM (active). As to `C1CCC(C2CCCCC2)CC1`, the Potency is 54.5 µM (active). On to `CCCCc1ccc(O)cc1`, for which the Potency result is “inactive”.

Regarding `N#CCCC#N`, the Potency result was “inactive”.

For the compound `CCOP(=S)(OCC)Oc1cc(-c2ccccc2)on1`, the Potency was 61.1 µM (active). To `CCCSC(=O)Cl` belongs “inactive”; to `O=P(O)(Oc1ccccc1)Oc1ccccc1`, “inactive”; to `Cc1nnc2n1-c1sc(CCC(=O)N3CCOCC3)cc1C(c1ccccc1Cl)=NC2`, “inactive”.

As to `CC(C)COP(=O)(OCC(C)C)OCC(C)C`, the Potency entry is “inactive”. The same measure for `CCN(Cc1ccc(Cl)nc1)/C(=C/[N+](=O)[O-])NC`: “inactive”.

The record behind these values is PubChem BioAssay (Tox21).
